Several values for one entry are separate records, joined by “and”; a condition that tells them apart may be missing. Equal entries are not always repeated. Compounds without any hit were thinned out: in the full panel of roughly 83,000, 20% have a hit.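 How to read the values: 0–100, growth inhibition (40 = 60% inhibited); 0, no net growth; -100 to 0, cell death (-40 = 40% of starting cells died; -100 = all dead).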 Activity calls are given as the source filed them. How the source made its calls: active means growth percent below 10; inactive means the rest.
Test system: MDA-MB-468 breast
Assay: NCI-60 one-dose screen, 48 h (100 = growth as untreated, 0 = no growth, -100 = all killed)
Conditions: 10 µM unless noted

Question: With O=C1/C(=C/c2ccccc2[N+](=O)[O-])Cc2ccccc21 as the compound, how does the growth read?
Answer: -46.2% (active) and -17.9% (active)

Question: How did the growth turn out when O=C(NCc1ccco1)Nc1cccc2c(NC(=O)NCc3ccco3)cccc12 was run?
Answer: 85.7% [100 µM] (inactive)

Question: For COc1ccc2oc(=O)cc(-c3c(C#N)c(N)n4nc(N)c(C#N)c4c3C#N)c2c1, which growth is on record?
Answer: 94.7% (inactive)

Question: With O=C1[C@H]2Cc3c([nH]c4ccccc34)[C@H](c3ccc(Br)cc3)N2C(=O)CN1C1CCN(CC2CCCCC2)CC1 as the compound, how does the growth read?
Answer: 80.1% (inactive)

Question: How did the growth turn out when CS(=O)(=O)Nc1cc(-c2ccc3ncnc(Nc4ccc(OCc5ccccn5)c(Cl)c4)c3c2)cnc1Cl was run?
Answer: -55.4% (active)

Question: Which growth does the source give for C=CCn1c(-c2ccc(-c3nc4ccc(C)cc4[nH]3)cc2)n[nH]c1=S here?
Answer: 95.6% (inactive)

Question: With CC(CCC(=O)O)(NC(=O)c1ccc([N+](=O)[O-])cc1)C(=O)O (stereo not given) as the compound, how does the growth read?
Answer: 112% (inactive)

Question: O=C1c2ccccc2C2(c3ccc(O)cc3)c3ccccc3Oc3cccc1c32 (stereo not given) was tested. Which growth did it give?
Answer: -8.79% (active)

Question: How did the growth turn out when c1csc([C@@H]2C[C@@H]3Cc4ccc5ccccc5c4N2O3)c1 was run?
Answer: 99.2% (inactive)

Question: C#C[C@]1(O)CC[C@H]2[C@@H]3CC=C4c5sc(C6CC6)nc5CC[C@]4(C)[C@H]3CC[C@@]21C was tested. Which growth did it give?
Answer: 68.4% (inactive)

Question: How did the growth turn out when O=C(CSc1nnc(-c2cc(-c3ccc(Cl)cc3)nc3ccccc23)n1-c1ccccc1)Nc1ccc(Cl)cc1 was run?
Answer: 110% (inactive)

Question: For CCC(=O)Oc1ccc(-c2ccccc2)cc1Br, which growth is on record?
Answer: 98.4% (inactive)

Question: With O=C1CCCc2nc3sc4c(=O)n(-c5ccccc5Cl)nnc4c3cc21 as the compound, how does the growth read?
Answer: 85.9% (inactive)

Question: With Cc1n(Cc2ccc3ccccc3c2)c(Cl)c(Cl)[n+]1Cc1ccc2ccccc2c1 as the compound, how does the growth read?
Answer: -19.5% (active)

Question: For COc1ccc(/C=C2\CCCC3=C2NC(N)=NC3c2ccc(OC)c(OC)c2)cc1OC (stereo not given), which growth is on record?
Answer: -16.3% (active)

Question: With Oc1[nH]c2ccccc2c1N=Nc1nnc2n1N=C(c1ccccc1)CS2 as the compound, how does the growth read?
Answer: 104% (inactive)

Question: How did the growth turn out when O=C(CCCCCCN1CC(=O)N2[C@@H](c3cccc(Br)c3)c3[nH]c4ccccc4c3C[C@H]2C1=O)NO was run?
Answer: 28.1% (inactive)

Question: COc1ccccc1NC(=O)c1cc2cc(Br)ccc2cc1O was tested. Which growth did it give?
Answer: -9.27% (active)

Question: For O=C(c1ccccc1)C(Cl)C(Cl)c1ccccc1 (stereo not given), which growth is on record?
Answer: 17.6% (inactive)

Question: O=[N+]([O-])c1ccc(CO)cc1 was tested. Which growth did it give?
Answer: 0.448% (active)

Question: With C=CCn1c(SCC(=O)Nc2ccc(/C(C)=N\O)cc2)nnc1-c1cc(-c2ccc(OC)cc2)nc2ccccc12 as the compound, how does the growth read?
Answer: 17.3% (inactive)

Question: With Nc1nc2c3ccncc3cc(-c3cccc(Cl)c3)c2c2cnccc12 as the compound, how does the growth read?
Answer: 36.6% (inactive)

Question: O=C(Nc1cccc(-c2ccc(Cl)c(C(F)(F)F)c2)c1)C1CCN(Cc2cccc3cccnc23)CC1 was tested. Which growth did it give?
Answer: -5.03% (active)

Question: For CCOC(=O)c1sc(N)c(C(=O)OCC)c1C, which growth is on record?
Answer: 59.4% (inactive)

Question: For Cc1ccc2c(n1)C(=O)C(Cl)=C(Nc1cccc(C(C)C)c1)C2=O, which growth is on record?
Answer: -9.52% (active)

Question: Which growth does the source give for COc1cccc(-c2nc3cc(NC(=O)c4ccc(Cl)c(C#N)c4)ccc3o2)c1 here?
Answer: -60.3% (active)

Question: For CCc1ccc2nc(NC(=O)Cc3csc(NC(=O)c4ccco4)n3)sc2c1, which growth is on record?
Answer: -54.2% (active)

Question: Which growth does the source give for CN1CCN(c2ccc(C(=O)Nc3cccc(C#Cc4cccc5[nH]nc(N)c45)c3)cc2C(F)(F)F)CC1 here?
Answer: -26.6% (active)

Question: ClCC#CCSc1ncnc2c1ncn2CC#CCCl was tested. Which growth did it give?
Answer: -57.2% (active)

Question: With O=C(Nc1ccccc1)C(CCCCN1C(=O)c2ccccc2C1=O)N1C(=O)c2ccccc2C1=O (stereo not given) as the compound, how does the growth read?
Answer: 103% (inactive)

Question: COC(=O)[C@]12CCC(C)(C)C[C@H]1[C@H]1/C(=N/OCCc3nn[nH]n3)C[C@@H]3[C@@]4(C)CC[C@H](OC(C)=O)C(C)(C)[C@@H]4CC[C@@]3(C)[C@]1(C)CC2 was tested. Which growth did it give?
Answer: 17.3% (inactive)

Question: For CNS(=O)(=O)c1n[nH]nc1-c1cc(C(C)(C)C)c(O)c(C(C)(C)C)c1, which growth is on record?
Answer: 92.2% (inactive)

Question: Which growth does the source give for COc1ccc(/C=C\c2cc(OC)c(OC)c(OC)c2)c(NS(=O)(=O)c2ccc(C(C)(C)C)cc2)c1O here?
Answer: 38.9% (inactive)

Question: How did the growth turn out when COc1ccc2nc3ccccc3c(NCc3ccccc3)c2c1 was run?
Answer: -9.89% (active)

Question: How did the growth turn out when CCC(=C(c1ccc(OCCN(C)C)cc1)c1ccc(OCCN(C)C)cc1)c1ccc(Cl)cc1 was run?
Answer: -82.8% (active)

Question: COC1=C(Br)C(=O)C(OC)=C(Br)C1=O was tested. Which growth did it give?
Answer: 89.2% (inactive)

Question: Which growth does the source give for CCN1CCN(c2cc(-c3cn[nH]c3-c3cc(C)cc(OC)c3)nc(-c3cccnc3)n2)CC1 here?
Answer: 54.3% (inactive)

Question: Which growth does the source give for CC(=O)OCC1OC(OC2=C(CC=C(Cl)Cl)C(=O)c3ccccc3C2=O)C(OC(C)=O)C(OC(C)=O)C1OC(C)=O (stereo not given) here?
Answer: -61.7% (active)

Question: COc1cc2ncn3c(=O)c4c5c(sc4nc3c2cc1OC)CCCCC5 was tested. Which growth did it give?
Answer: 107% (inactive)

Question: With Cc1ccc2c(/C=C/C(=O)c3cc(CN4CCOCC4)c(O)c4nc(C)ccc34)cc(CN3CCOCC3)c(O)c2n1 as the compound, how does the growth read?
Answer: -40.4% (active)
